NPYLR7 agonist = agonists of mosquito NPYLR7 receptor, primary screen, cell-based, Aedes aegypti, calcium fluorescence, mosquito biting behavior; Aedes aegypti neuropeptide Y-like receptor 7 (NPYLR7); HEK293T NPYLR7/Galpha15, GCaMP6s calcium fluorescence; activation, % at 10 µM; 270,000 tested, 0.15% active; in the data active means activation above about 40%;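 further: 0% = vehicle and 100% = reference agonist at the receptor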
mcGAS inh = cyclic GMP-AMP synthase inhibitors, mouse, primary biochemical chemiluminescence; Q8C6L5; recombinant cGAS, Kinase-Glo ATP depletion luminescence; inhibition, % at 12.5 µM; 160,000 tested, 0.15% active; AID 1259399, 2018;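 further: 0% = negative control wells and 100% = reference inhibitor with no enzyme activity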
hcGAS inh = Primary biochemical luminescence assay for human cyclic GMP-AMP synthase inhibitors; 290,000 tested, 0.081% active; Q8N884; inhibition, % at 12.5 µM; recombinant h-cGAS, ATP depletion, Kinase-Glo luminescence;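 further: 0% = vehicle reaction and 100% = reaction without DNA for no activity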
Target sequence (Q8N884 whole entry, looked up): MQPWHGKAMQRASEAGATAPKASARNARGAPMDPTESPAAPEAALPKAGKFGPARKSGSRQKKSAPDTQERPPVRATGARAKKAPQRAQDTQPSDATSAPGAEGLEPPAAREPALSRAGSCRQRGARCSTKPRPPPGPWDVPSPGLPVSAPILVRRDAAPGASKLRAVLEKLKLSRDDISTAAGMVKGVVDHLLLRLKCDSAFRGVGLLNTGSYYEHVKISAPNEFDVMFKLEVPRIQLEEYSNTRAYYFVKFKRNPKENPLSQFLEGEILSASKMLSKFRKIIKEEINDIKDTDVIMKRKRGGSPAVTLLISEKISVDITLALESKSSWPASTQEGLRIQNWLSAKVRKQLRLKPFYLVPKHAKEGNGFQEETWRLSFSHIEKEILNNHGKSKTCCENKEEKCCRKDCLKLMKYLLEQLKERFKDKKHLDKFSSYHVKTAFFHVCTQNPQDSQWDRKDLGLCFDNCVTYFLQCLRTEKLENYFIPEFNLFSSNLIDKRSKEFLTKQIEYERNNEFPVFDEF
* hit, by the source's call; . = no result given; ! = repeats disagree. The list is not random: actives were taken first. Their share in the collection is about 0.3%. Unless noted, no stated cut-off is given here; in the data, active means inhibition above about 40%; inactive means the rest.

SMILES	NPYLR7 agonist	mcGAS inh	hcGAS inh
CN1CCc2c(sc(NC(=O)Cc3ccccc3)c2-c2nc3ccccc3s2)C1	45*	-4	0
COc1cccc(-c2cc(C(=O)N3CCN(C(=O)CSc4ccccc4)CC3)c(C)n2-c2ccccc2)c1	16	-5	-3
Cc1cc(C)nc(SCc2cc(=O)c(OC(=O)Cc3ccc(F)cc3)co2)n1	-16	82*	5
CN(Cc1ccccc1)c1cc(C(C)(C)C)nc(SCc2ccc(C(=O)N3CCCC3)o2)n1	10	-5	-11
CC(=O)Oc1cc2oc(=O)c(Cl)c(C)c2cc1Cl	-1	29	72*
Nc1c(C=C2C=CC(=O)C=C2)c(=O)nc2sc(-c3ccccc3)nn12	0	.	11
CCOC(=O)C1CCCN(CC(=O)N2N=C(c3ccccc3Cl)CC2c2ccc(Cl)cc2)C1 (stereo unspecified)	42*	0	2
CCc1noc(CN(CC)C(=O)C(C)Oc2cc(C)ccc2C)n1 (stereo unspecified)	14	.	-5
COCc1c(Br)c(C)nc(OCC(=O)N/N=C\c2cc(I)c(O)c(OC)c2)c1C#N	-5	5	4
CN1C(=CC(=O)C(F)(F)F)Sc2ccccc21	3	-6	-10
CC(=O)Oc1c(/C=C(\C#N)C(N)=O)[nH]c2ccccc12	51*	.	4
CCOC(=O)c1[nH]c2c([N+](=O)[O-])cc(C)cc2c1CCN1C(=O)c2ccccc2C1=O	4	-7	4
Oc1[nH]c(=S)sc1C=Nc1ccccc1	-1	57*	7
COc1ccc(-c2ccc(N)nc2)c(C)c1	21	.	-2
CC(C)NC(=O)CN(C)C(C)c1cc2ccccc2o1 (stereo unspecified)	7	-7	-11
COCCN(C(=O)c1ccsc1)c1ccc(C#N)cc1	11	.	-7
CN1CCN(N=CC2C(=O)Nc3ccccc32)CC1 (stereo unspecified)	-12	.	4
CC(C(=O)Nc1ccccc1F)N1CCc2sccc2C1 (stereo unspecified)	5	.	-4
CC1=NN(c2cccc(C(=O)O)c2)C(=O)/C1=C\c1ccc(-c2ccccc2C(=O)O)o1	-4	64*	-6
Cc1cc2c(c(-c3ccccn3)c1)OC(CNC(=O)C1=CCCC1)C2 (stereo unspecified)	6	.	-9
O=C1NC(=NC2CCCC2)SC1=Cc1cc([N+](=O)[O-])ccc1N1CCCC1	-3	.	-5
CCCCNc1ccc(NCCCC)c2c1C(=O)c1ccccc1C2=O	0	-7	-12
O=[N+]([O-])c1ccc(Sc2nnnn2-c2ccccc2)c([N+](=O)[O-])c1	3	72*	-7
O=C1/C(=C/c2ccc3c(c2)OCO3)Oc2c1ccc1c2CN(CC2CCCO2)CO1 (stereo unspecified)	83*	-7	-6
O=C(Nc1cccc(F)c1)C(C1CCCC1)N1CCN(C(=O)c2ccccc2C(F)(F)F)CC1 (stereo unspecified)	14	-6	-5
SMILES	NPYLR7 agonist	mcGAS inh	hcGAS inh
O=C1c2cccc3c(NCCO)ccc(c23)C(=O)N1CCO	107*	-3	-4
N#Cc1cc(C(=O)c2cc(Br)ccc2O)cn(-c2ccccc2Cl)c1=O	42	.	-5
O=[N+]([O-])c1cccc(C=Nn2cnc3ccccc32)c1	-4	-2	1
COc1ccc(/C=C2\Oc3c(ccc4c3CN(C3CC3)CO4)C2=O)cc1	3	-8	-4
CCCCN(CC(=O)N(Cc1cccn1Cc1ccccc1Cl)CC(C)C)C(=O)NCc1ccccc1	21	-5	-1
CCc1nc2n(n1)C(=O)C(C(c1cccc(Cl)c1)N1CCC(C(N)=O)CC1)S2 (stereo unspecified)	4	-8	-10
NC(=NCCCCCCN=C(N)N=C(N)Nc1ccc(Cl)cc1)N=C(N)Nc1ccc(Cl)cc1	70*!	-4	-4
CN1C(=C2C(=O)CC(C)(C)CC2=O)Sc2ccccc21	1	.	4
COCCCN(CC(=O)Nc1cc(C(C)(C)C)nn1-c1ccc(C)cc1C)C(=O)c1cccs1	5	-2	3
CCOC(=O)c1c(N=Cc2nc(-c3ccccc3)oc2O)sc(C)c1C	-5	-3	-5
CS(=O)(=O)N1CCCc2cc(C(=O)NCc3ccc(CN4CCCC4)cc3)ccc21	7	.	-6
COc1ccccc1N1CCN(C2CCCN(CCCC3CCCC3)C2)CC1 (stereo unspecified)	8	.	-8
CCOC(=O)/C(C#N)=C1/Sc2ccccc2N1C	-2	.	2
CCOC(=O)C(C#N)=CNc1nc(C(C)=O)cs1	4	64*	53*
NC(=O)c1c(SCc2ccccc2)sc2c(O)cc(=O)[nH]c12	10	-6	-8
O=C1NN=C(c2ccccc2)C/C1=N/Nc1ncnc2ccccc12	7	-9	-2
CCn1c2ccccc2c2cc(C3Nc4ccccc4N=C4CC(c5ccc(Cl)cc5)CC(=O)C43)ccc21 (stereo unspecified)	11	-6	-6
O=C1NC(=NS(=O)(=O)c2ccccc2)SC1=Cc1cc([N+](=O)[O-])ccc1O	61*	75*	35
COc1cc(C(=O)O)c(N)cc1OC(F)F	-5	.	4
Cn1c(=O)n(Cc2ccccc2F)c(=O)c2c1nc1n2CCN1Cc1ccccc1	27	.	0
COc1cc(-c2ccc(C(F)(F)F)cn2)cc2c1OCCN(C(=O)CNC(C)=O)C2	-8	0	7
CC1CCN(c2nnc(SCC(=O)NC3CCCC3)n2C2CC2)CC1	1	.	-5
Oc1cc(O)c2c(c1)O[C@H](c1cc(O)c(O)c(O)c1)[C@H](O)C2	.	25	79*
CCCCCc1ccc(C(=O)Nc2ccc(N3CCCC3)c(C(=O)NCC3CCCO3)c2)cc1 (stereo unspecified)	0	-3	0
C=CCn1c(O)c(C=Nc2ccccc2)sc1=S	-3	-6	-3
SMILES	NPYLR7 agonist	mcGAS inh	hcGAS inh
C=CCOCC(O)CN(Cc1ccc2c(c1)OCO2)Cc1cc(C)ccc1C (stereo unspecified)	12	-2	2
Nc1ccc(Oc2ccc([N+](=O)[O-])cc2)cc1	-11	.	1
CCN(CC)CCNc1ccc(CO)c2sc3ccccc3c(=O)c12	-4	.	54*!
O=C(Nc1ccc(Cl)cc1)N1CCCN(C2CC2)CC1	1	.	-8
Cc1cc(=O)[nH]c(-n2nc(C)c(CCC(=O)Nc3cccc(Cl)c3C)c2C)n1	0	.	1
CCc1ccc(CN(C)Cc2c(C(=O)N3CCCCC3)nc3sccn23)nc1	4	.	-7
CCOc1ccc(CC(=O)Oc2coc(CSc3nc(C)cc(C)n3)cc2=O)cc1	-16	63*	0
O=c1[nH]c2c(Cl)c(Cl)c(Cl)cc2o1	-6	82*	49*
C=C(c1ccccc1)c1cc2c3c(c1)CCCN3CCC2	.	.	-3
O=C1c2ccc(-c3nc4ccccc4c(=O)o3)cc2C(=O)N1c1nc2ccccc2s1	-8	45*	33
Cc1cccnc1-n1c(SCC(=O)N2CCCC2=O)nc2ccccc2c1=O	-7	.	-3
CN(Cc1cc(-c2ccccc2)on1)C(=O)C1CC2(CCNCC2)CN1 (stereo unspecified)	6	-13	-9
C(=Cc1ccccc1)C=NNc1ncnc2ccccc12	161*	.	-6
O=C(O)C1Nc2cc(Cl)cc(Cl)c2C2C=CCC12 (stereo unspecified)	1	62*	7
CCN1C(=Cc2ccc3cc(C)ccc3[n+]2CC)Sc2ccccc21	74*	.	8
